Results reported in PubChem BioAssay (NCATS).
Results filed as inconclusive are left out. Active and inactive are the calls of the source. Unless noted, calls follow the shape of the dose curve; as a rule, active = well fitted curve in the direction sought with a large enough effect; inconclusive = small, poorly fitted or top-dose-only effect, or another doubt; inactive = no such curve, though single readings can be large; an effect the other way counts as inactive or inconclusive.

Experiments:
[1] = molecular target: Lysosomal acid glucosylceramidase (Homo sapiens) (UniProt P04062); assay: Glucocerebrosidase-p2 (AID 348; in the data active = potency below about 10 µM; also: potency is read from the fitted curve at half-maximal effect); settings: purified GBA, blue fluorogenic substrate, 40 min
Chain of Lysosomal acid glucosylceramidase (Homo sapiens) (P04062 whole entry, looked up): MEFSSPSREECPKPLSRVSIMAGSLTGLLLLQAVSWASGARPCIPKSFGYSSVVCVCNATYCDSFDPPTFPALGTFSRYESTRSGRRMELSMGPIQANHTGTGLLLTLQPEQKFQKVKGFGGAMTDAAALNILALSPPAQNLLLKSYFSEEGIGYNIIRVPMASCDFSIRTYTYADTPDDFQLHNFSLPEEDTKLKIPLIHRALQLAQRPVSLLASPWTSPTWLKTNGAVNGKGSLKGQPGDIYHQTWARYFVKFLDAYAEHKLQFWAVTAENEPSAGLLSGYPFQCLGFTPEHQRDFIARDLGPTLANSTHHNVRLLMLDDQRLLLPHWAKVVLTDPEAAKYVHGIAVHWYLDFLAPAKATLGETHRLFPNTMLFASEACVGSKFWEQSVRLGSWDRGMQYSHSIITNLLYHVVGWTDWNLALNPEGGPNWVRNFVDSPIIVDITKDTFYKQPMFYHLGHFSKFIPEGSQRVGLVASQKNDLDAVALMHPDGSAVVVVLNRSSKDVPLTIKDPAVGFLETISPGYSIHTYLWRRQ
Method in brief: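 Compounds titrated from 0.6 nM upwards against 0.2 nM enzyme in pH 5.9 citric acid/KH2PO4, taurocholate, tween-20; blue fluorogenic substrate 80 uM, 40 min room temperature, stopped and read Ex 365/Em 440 for AC50.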

[2] = AP1 Signaling Pathway (AID 357; active = well fitted curve in either direction with a large enough effect, not every such curve was filed as active; also: % is scaled to controls: 0 for no effect and ±100 for the full control effect); settings: ME-180 AP-1-bla reporter, EGF-induced, beta-lactamase ratio, 5 h; at 7.69 µM (top of the series) unless noted
Method in brief: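 ME-180 cells with beta-lactamase reporter under AP-1 response element, stimulated with EC50 EGF; compounds tested in titration series, 5 h at 37 °C. CCF4 substrate added 2.5 h at room temperature; 460/530 nm emission ratio gave %activity and AC50.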

[3] = molecular target: Cytochrome P450 1A2 (Homo sapiens) (UniProt P05177); assay: p450-cyp1a2 (AID 410; calls by dose curve; also: potency is read from the fitted curve at half-maximal effect;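 as to activity change, negative = inhibition: -100% = full effect of reference inhibitor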); settings: recombinant CYP1A2, luciferin-ME demethylation, luminescence; series mostly up to 57 µM
Chain of Cytochrome P450 1A2 (Homo sapiens) (P05177 whole entry, looked up): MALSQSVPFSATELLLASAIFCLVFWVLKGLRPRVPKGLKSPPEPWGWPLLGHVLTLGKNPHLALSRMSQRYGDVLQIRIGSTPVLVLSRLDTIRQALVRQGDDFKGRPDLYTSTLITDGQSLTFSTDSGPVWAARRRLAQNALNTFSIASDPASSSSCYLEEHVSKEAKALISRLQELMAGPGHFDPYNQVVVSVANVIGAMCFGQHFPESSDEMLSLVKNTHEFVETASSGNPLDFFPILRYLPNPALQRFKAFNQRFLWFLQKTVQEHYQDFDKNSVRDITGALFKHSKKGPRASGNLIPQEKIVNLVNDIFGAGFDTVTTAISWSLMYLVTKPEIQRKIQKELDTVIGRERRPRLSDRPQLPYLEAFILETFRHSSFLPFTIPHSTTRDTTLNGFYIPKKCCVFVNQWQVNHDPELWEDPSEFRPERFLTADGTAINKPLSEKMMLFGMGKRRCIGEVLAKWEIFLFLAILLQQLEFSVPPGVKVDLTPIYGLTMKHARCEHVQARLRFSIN
Method in brief: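 Inhibition was calculated relative to 57 uM furafylline (full inhibition). The reaction used human CYP1A2 at 20nM with Luciferin-ME at its Km, 100uM, driven by an NADPH-regenerating system for 60 min at room temperature.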

[4] = NFAT Signaling Pathway (AID 444; active = well fitted curve in either direction with a large enough effect, not every such curve was filed as active;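 also: carbachol stimulus at about its EC50 of 1 µM final; % is scaled to controls: 0 for no effect and ±100 for the full control effect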); settings: Jurkat NFAT-bla M1, carbachol, beta-lactamase ratio, 5 h; at 7.69 µM (top of the series) unless noted
Method in brief: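 Read-out: CCF4 FRET ratio (460 nm/530 nm) after 1 h RT dye loading, used for %activity and AC50 from titration series. Cells: Jurkat NFAT-β-lactamase/M1 line, treated with compound plus 1 uM carbachol for 5 h, 37 °C.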

[5] = Stat Signaling Pathway (AID 446; active = well fitted curve in either direction with a large enough effect, not every such curve was filed as active;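 also: ME-180 cervical cancer cells given 40 pM IL-6 alongside compound; SIE-controlled beta-lactamase reporter measured as 460/530 nm FRET emission ratio; % is scaled to controls: 0 for no effect and ±100 for the full control effect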); settings: ME-180 SIE beta-lactamase reporter, IL-6 stimulated, 5 h; at 7.69 µM (top of the series) unless noted
Method in brief: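 ME-180 SIE-bla cells; overnight plating; cpd + IL-6 40 pM, 5 h, 37 C; LiveBLAzer 2.5 h RT; 460/530 nm emission ratio. Normalized to 300 pM IL-6 and 125 nM JAK inhibitor controls.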

[6] = molecular target: Glucocorticoid receptor (Homo sapiens) (UniProt P04150); assay: GR-GFP Redistribution (AID 450;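 active = compounds whose dose series gives a full or clear partial fitted curve of increased nuclear translocation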; also: potency is read from the fitted curve at half-maximal effect); settings: U2OS GR-GFP nuclear translocation, laser cytometry, 2 h
Chain of Glucocorticoid receptor (Homo sapiens) (P04150 whole entry, looked up, the tested form may be a part): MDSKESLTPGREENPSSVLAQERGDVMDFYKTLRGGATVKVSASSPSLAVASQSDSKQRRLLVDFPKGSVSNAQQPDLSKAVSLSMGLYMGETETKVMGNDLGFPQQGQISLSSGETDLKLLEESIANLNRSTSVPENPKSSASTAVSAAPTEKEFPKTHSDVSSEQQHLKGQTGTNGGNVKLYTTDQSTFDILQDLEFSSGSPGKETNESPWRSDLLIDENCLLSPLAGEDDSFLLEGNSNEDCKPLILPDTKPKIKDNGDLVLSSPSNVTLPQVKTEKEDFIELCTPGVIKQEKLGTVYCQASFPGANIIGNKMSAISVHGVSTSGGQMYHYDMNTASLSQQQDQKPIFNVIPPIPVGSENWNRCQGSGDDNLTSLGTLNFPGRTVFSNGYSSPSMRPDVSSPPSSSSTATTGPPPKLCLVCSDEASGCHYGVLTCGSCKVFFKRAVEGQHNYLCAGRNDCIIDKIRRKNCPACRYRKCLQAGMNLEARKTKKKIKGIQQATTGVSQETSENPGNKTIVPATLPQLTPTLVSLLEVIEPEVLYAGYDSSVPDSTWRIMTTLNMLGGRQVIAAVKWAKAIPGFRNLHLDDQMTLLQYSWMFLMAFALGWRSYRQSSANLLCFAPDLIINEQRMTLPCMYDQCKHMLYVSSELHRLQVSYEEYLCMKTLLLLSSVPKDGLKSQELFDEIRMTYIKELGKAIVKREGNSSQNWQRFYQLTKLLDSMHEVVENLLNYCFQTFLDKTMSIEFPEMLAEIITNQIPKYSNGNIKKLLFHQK

[7] = molecular target: Glucocorticoid receptor (Homo sapiens) (UniProt P04150); assay: GR-EFC Redistribution (AID 451; calls by dose curve; also: potency is read from the fitted curve at half-maximal effect); settings: CHO-K1 GR-EFC translocation, beta-gal luminescence, 2 h
Method in brief: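 Translocation of GR-ED fusion to nuclear EA restores b-gal, read by luminescence after 1 h room-temperature detection. Engineered CHO-K1 biosensor cells, 1,000/well, exposed 2 h at 37 C to titrations up to 46 uM final.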

[8] = molecular target: Mitogen-activated protein kinase 10 (Mus musculus) (UniProt Q61831); assay: JNK3 AlphaScreen Assay (AID 530; active = well fitted curve in either direction with a large enough effect, not every such curve was filed as active;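 also: kinase came from lysate of stimulated human HepG2 cells; signal reports phosphorylation of biotinylated GST-cJun 1-79 at Ser73 with 10 µM ATP; % is scaled to controls: 0 for no effect and ±100 for the full control effect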); settings: JNK3 lysate, c-Jun phosphorylation; series mostly up to 57.1 µM
Method in brief: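 Room-temperature AlphaScreen kinase assay; pre-activated HepG2 lysate as JNK3 source, biotin-GST-cJun(1-79) substrate, 10 uM ATP, compound 15 min preincubation.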

[9] = molecular target: Cytochrome P450 3A4 (Homo sapiens) (UniProt P08684); assay: qHTS Assay for Inhibitors and Substrates of Cytochrome P450 3A4 (AID 884); settings: recombinant CYP3A4, Luciferin-PPXE luminescence; series mostly up to 57.1 µM; also: potency is read from the fitted curve at half-maximal effect; nearly all actives have a fitted effect of over 50% in size
Chain of Cytochrome P450 3A4 (Homo sapiens) (P08684 whole entry, looked up): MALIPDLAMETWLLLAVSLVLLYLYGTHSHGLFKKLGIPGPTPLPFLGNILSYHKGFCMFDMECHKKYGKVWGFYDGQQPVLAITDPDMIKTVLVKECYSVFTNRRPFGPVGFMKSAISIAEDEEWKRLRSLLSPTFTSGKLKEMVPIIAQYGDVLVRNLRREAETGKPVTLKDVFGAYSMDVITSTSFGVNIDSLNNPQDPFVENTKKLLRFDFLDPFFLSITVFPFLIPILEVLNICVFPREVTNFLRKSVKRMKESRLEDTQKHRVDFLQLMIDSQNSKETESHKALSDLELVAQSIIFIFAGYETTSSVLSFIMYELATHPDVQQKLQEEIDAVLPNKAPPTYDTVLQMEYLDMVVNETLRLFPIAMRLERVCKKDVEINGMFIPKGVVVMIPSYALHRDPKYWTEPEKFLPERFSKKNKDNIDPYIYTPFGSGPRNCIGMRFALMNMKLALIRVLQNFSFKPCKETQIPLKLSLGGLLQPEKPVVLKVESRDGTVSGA
Method in brief: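 20 nM human CYP3A4 with 25 uM Luciferin-PPXE (at KM) in 200 mM KPO4, preincubated 10 min with compound; NADPH regeneration started a 60 min RT reaction. Luciferin detected by luminescence, normalized to 57 uM ketoconazole as full inhibition.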

[10] = molecular target: Cytochrome P450 3A4 (Homo sapiens) (UniProt P08684); assay: qHTS Assay for Activators of Cytochrome P450 3A4 (AID 885); settings: recombinant CYP3A4, Luciferin-PPXE luminescence, 60 min; series mostly up to 57.1 µM; also: nearly all actives have a fitted effect of over 65% in size
Method in brief: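 20nM CYP3A4 + 25uM Luciferin-PPXE (=KM), 200mM KPO4; cpd 10 min RT; NADPH regen, 60 min RT; stop w/ detection buffer, 20 min; luminescence. Normalized to 57 uM ketoconazole.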

[11] = qHTS Assay for Lipid Storage Modulators (AID 1519; calls by dose curve); settings: Drosophila S3 cells, BODIPY lipid droplet/cell ratio, laser cytometry, cells loaded with oleic acid; for activity change, negative = inhibition: at 57.5 µM (top of the series)
Method in brief: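 Cells seeded at 5,000 per well were treated with compounds over a concentration series and loaded with oleic acid (400 uM, as added). Lipid droplet fluorescence (488 nm excitation, 500-530 nm channel) was read by laser-scanning cytometry and normalized to 20 uM Triacsin C.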

[12] = molecular target: Dual specificity protein kinase CLK4 (Homo sapiens) (UniProt Q9HAZ1); assay: qHTS Assay for Inhibitors of CDC-like Kinase 4 (ADP-FP Assay) (AID 1795); settings: Transcreener ADP fluorescence polarization; series mostly up to 50 µM; also: nearly all actives have a fitted effect of over 60% in size; also: potency is read from the fitted curve at half-maximal effect
Chain of Dual specificity protein kinase CLK4 (Homo sapiens) (Q9HAZ1 whole entry, looked up): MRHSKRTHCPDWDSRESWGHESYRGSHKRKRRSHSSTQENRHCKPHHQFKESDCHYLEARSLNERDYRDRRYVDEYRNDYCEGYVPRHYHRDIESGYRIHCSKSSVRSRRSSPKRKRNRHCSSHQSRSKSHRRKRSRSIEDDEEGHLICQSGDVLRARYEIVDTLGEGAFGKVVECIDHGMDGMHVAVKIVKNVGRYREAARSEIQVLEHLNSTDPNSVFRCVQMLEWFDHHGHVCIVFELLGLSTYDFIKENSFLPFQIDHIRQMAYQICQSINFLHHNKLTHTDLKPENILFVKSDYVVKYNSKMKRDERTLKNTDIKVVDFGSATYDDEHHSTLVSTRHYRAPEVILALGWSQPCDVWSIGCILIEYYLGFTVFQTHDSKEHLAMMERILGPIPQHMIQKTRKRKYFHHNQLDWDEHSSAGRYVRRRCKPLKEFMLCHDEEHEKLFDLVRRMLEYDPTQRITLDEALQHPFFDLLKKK
Method in brief: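 Recombinant human Clk4 (6.25 nM) phosphorylated RS repeat peptide (100 uM) with 1 uM ATP in Tris pH 7.5/MgCl2/EGTA/DTT/Triton buffer for one hour. ADP was quantified by Transcreener competitive fluorescence polarization against an ADP calibration curve.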

[13] = molecular target: Ubiquitin carboxyl-terminal hydrolase 1 (Homo sapiens) (UniProt O94782); assay: Inhibitors of USP1/UAF1: Pilot qHTS (AID 504865); settings: purified USP1/UAF1, Ub-rhodamine cleavage fluorescence; series mostly up to 54.9 µM;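 also: rhodamine fluorescence freed from ubiquitin-rhodamine substrate followed over time; top concentration of the series differs between compounds; % is scaled to controls: 0 for no effect and ±100 for the full control effect; nearly all actives have a fitted effect of over 35% in size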
Chain of Ubiquitin carboxyl-terminal hydrolase 1 (Homo sapiens) (O94782 whole entry, looked up): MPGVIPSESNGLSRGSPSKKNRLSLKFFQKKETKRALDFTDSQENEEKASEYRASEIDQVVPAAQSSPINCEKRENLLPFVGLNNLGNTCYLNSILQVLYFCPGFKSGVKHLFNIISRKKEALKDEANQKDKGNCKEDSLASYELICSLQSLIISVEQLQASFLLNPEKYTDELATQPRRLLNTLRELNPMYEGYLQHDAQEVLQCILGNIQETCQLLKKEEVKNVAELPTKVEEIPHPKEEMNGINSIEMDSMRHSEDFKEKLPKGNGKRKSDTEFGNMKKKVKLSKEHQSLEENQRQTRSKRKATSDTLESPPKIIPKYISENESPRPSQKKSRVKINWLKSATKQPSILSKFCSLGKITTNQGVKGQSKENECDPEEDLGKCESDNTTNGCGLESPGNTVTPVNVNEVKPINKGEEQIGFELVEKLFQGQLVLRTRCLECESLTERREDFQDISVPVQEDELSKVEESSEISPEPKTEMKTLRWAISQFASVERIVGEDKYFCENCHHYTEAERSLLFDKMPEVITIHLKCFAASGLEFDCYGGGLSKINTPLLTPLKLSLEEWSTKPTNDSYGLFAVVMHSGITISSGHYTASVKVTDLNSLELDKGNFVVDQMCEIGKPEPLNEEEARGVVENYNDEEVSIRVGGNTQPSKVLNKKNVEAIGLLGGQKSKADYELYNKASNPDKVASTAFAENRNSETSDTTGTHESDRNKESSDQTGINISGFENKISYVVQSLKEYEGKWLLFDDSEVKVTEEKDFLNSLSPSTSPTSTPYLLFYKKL
Method in brief: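 USP1/UAF1 complex (1nM) preincubated with compound 15 min at room temperature, then Ub-Rho substrate (150nM final) added. Fluorescence read kinetically at 480/540 nm, 6 reads every 60 seconds. Buffer: 50mM HEPES pH 7.8, 0.5mM EDTA, 0.1 mg/ml BSA, 1mM TCEP, 0.01% Tween-20.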

[14] = Primary qHTS for small molecule stabilizers of the endoplasmic reticulum resident proteome: Secreted ER Calcium Modulated Protein (SERCaMP) assay (AID 1508630); settings: SH-SY5Y GLuc-SERCaMP (Gaussia luciferase released on ER calcium loss) secretion, thapsigargin, luminescence; series mostly up to 38.4 µM; also: % is scaled to controls: 0 for no effect and ±100 for the full control effect
Method in brief: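 GLuc-SERCaMP-expressing SH-SY5Y cells, pretreated 16 h with compound, are challenged with thapsigargin to empty ER calcium stores; after 4 h, coelenterazine is added directly to the medium and luminescence is imaged.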

[15] = molecular target: 3',5'-cyclic-AMP phosphodiesterase 4B (Homo sapiens) (UniProt Q07343); assay: qHTS Assay for Inhibitors of PDE-IV (AID 607; active = well fitted activation curve with a large enough effect in the main read-out, with a control signal flat, not every such curve was filed as active; also: % of control where 0% means no effect); settings: HEK293 ACTOne CNG channel cells, membrane potential fluorescence; series mostly up to 22.9 µM
Chain of 3',5'-cyclic-AMP phosphodiesterase 4B (Homo sapiens) (Q07343 whole entry, looked up): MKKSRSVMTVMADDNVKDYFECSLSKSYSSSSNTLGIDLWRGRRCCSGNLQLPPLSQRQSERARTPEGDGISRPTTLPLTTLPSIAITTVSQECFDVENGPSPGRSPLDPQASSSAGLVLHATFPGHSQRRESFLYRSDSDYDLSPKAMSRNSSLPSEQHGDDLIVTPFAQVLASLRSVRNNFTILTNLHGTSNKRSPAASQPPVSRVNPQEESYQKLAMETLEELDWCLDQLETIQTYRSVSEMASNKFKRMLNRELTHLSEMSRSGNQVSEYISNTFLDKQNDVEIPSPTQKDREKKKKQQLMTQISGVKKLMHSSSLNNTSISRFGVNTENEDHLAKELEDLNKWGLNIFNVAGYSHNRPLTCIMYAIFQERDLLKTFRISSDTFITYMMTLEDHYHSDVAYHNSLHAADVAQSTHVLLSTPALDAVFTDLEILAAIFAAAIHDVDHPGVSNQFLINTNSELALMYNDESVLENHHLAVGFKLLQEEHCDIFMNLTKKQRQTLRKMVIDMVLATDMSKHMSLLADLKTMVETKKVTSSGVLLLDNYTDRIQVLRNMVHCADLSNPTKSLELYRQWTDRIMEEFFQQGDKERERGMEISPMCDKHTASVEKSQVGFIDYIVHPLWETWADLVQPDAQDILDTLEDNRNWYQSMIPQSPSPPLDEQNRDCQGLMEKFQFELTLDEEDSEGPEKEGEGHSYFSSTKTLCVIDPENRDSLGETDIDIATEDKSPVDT
Method in brief: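 ACTOne HEK293 cells carry a modified cAMP-gated CNG channel and express endogenous PDE4; plated 1000 cells/well, compounds up to 22.9 uM final. Membrane-potential dye fluorescence (ex 535/em 590) was read; parental cells received 10 uM forskolin + 100 uM RO 20-1724.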

[16] = molecular target: Dual specificity protein kinase CLK4 (Homo sapiens) (UniProt Q9HAZ1); assay: qHTS Assay for Inhibitors of CDC-like Kinase 4 (Kinase-Glo Assay) (AID 1770); settings: recombinant Clk4, Kinase-Glo ATP depletion luminescence; series mostly up to 66.7 µM; also: nearly all actives have a fitted effect of over 65% in size; also: potency is read from the fitted curve at half-maximal effect
Method in brief: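 Recombinant human Clk4 (25 nM) phosphorylated RS repeat peptide (100 uM) with 1 uM ATP in Tris pH 7.5/MgCl2/EGTA/DTT/Triton buffer for 4.5 h at room temperature. Residual ATP was quantified by Kinase-Glo luciferase luminescence.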

[17] = molecular target: Cytochrome P450 2C19 (Homo sapiens) (UniProt P33261); assay: qHTS Assay for Inhibitors and Substrates of Cytochrome P450 2C19 (AID 899); settings: recombinant CYP2C19, luciferin-H EGE luminescence; series mostly up to 57.1 µM; also: potency is read from the fitted curve at half-maximal effect; nearly all actives have a fitted effect of over 60% in size
Chain of Cytochrome P450 2C19 (Homo sapiens) (P33261 whole entry, looked up): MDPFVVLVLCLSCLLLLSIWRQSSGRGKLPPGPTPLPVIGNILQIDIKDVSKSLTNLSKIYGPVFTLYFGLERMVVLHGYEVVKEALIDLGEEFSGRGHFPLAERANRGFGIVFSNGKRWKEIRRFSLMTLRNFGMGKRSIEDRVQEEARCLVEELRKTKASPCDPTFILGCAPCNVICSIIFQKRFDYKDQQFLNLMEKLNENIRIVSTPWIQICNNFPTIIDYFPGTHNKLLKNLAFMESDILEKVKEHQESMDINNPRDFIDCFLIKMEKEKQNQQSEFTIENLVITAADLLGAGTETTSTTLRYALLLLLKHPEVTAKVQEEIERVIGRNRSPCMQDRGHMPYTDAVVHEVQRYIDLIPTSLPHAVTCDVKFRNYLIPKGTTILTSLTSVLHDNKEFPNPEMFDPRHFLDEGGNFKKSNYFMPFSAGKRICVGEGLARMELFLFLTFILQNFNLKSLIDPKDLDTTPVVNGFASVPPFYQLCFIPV
Method in brief: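 Reactions contain 5nM enzyme, 10uM Luciferin-H EGE (KM) and 50mM KPO4; compound preincubates 10 min at 37C, NADPH regeneration starts turnover for 60 min. Luminescence after detection reagent gives activity.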

[18] = measured here: cell count channel max response
[19] = measured here: lipid channel max response

| Compound | Potency [1] | activity change, negative = inhibition [2] | Potency [3] | activity change, negative = inhibition [4] | activity, negative = inhibition [5] | Potency [6] | Potency [7] | outcome [8] | Potency [9] | Potency [10] | activity change, negative = inhibition [11] | max response [11, 18] [%] | max response [11, 19] [%] | Potency [12] | Potency [13] | Potency [14] | Potency [15] | Potency [16] | Potency [17] |
| --- | --- | --- | --- | --- | --- | --- | --- | --- | --- | --- | --- | --- | --- | --- | --- | --- | --- | --- | --- |
| Fc1ccc(Nc2ncncc2-c2ccoc2)cc1 | > 11.4 µM (inactive) | -7.98% (inactive) | 0.316 µM (active) | 2.9% (inactive) | 4.97% (inactive) | > 46 µM (inactive) | > 46 µM (inactive) | inactive | 0.501 µM (active) | inactive | 4.26% (inactive) | 9.18 | 12.6 | 5.01 µM (active) | inactive | inactive |  |  |  |
| CN(C)C(=O)c1ccc(-c2cncnc2NCCc2cnc[nH]2)cc1 | > 11.4 µM (inactive) | -9.74% (inactive) | 12.6 µM (active) | 18.2% (inactive) | -26.8% (inactive) | > 46 µM (inactive) |  | inactive | 6.31 µM (active) | inactive | 3.4% (inactive) | 29.1 | 30.3 | inactive | inactive | inactive | inactive | inactive |  |
| FC(F)(F)c1ccccc1-c1ccc2ncnc(NCc3cccnc3)c2c1 | > 11.4 µM (inactive) | 5.26% (inactive) | 1 µM (active) | 21.5% (inactive) | -18.4% (inactive) | > 46 µM (inactive) | > 46 µM (inactive) | inactive | 1.58 µM (active) | inactive | -7.13% (inactive) | 9.95 | 2.08 | inactive | inactive | inactive |  | inactive | 0.0079 µM (active) |
| Cc1noc(C)c1-c1ccc2ncnc(NC3CCNCC3)c2c1 |  | 17.3% (inactive) | 31.6 µM (active) | -27.4% (inactive) | 10.3% (inactive) | > 46 µM (inactive) | > 46 µM (inactive) | inactive |  |  | 2.83% (inactive) | 3.61 | 2.68 |  | inactive | inactive | inactive |  |  |
| Cc1cnc(CNc2ncncc2-c2cccc(C#N)c2)cn1 | > 11.4 µM (inactive) | 15% (inactive) | 12.6 µM (active) | 1.24% (inactive) | 9.2% (inactive) | > 46 µM (inactive) | > 46 µM (inactive) | inactive | 2 µM (active) | inactive | 8.03% (inactive) | 20.9 | 25.3 |  | inactive | inactive | inactive | 28.2 µM (active) |  |
| CN1CCN(c2ncnc3ccc(-c4ccc(C(=O)N(C)C)cc4)cc23)CC1 | > 11.4 µM (inactive) | -10.8% (inactive) | inactive | 1.97% (inactive) | -6.95% (inactive) | > 46 µM (inactive) | > 46 µM (inactive) | inactive |  | inactive | 2.73% (inactive) | 23.5 | 25.5 | inactive | inactive | inactive | inactive |  |  |
